# “And” between values parts separate entries of the source, which are not always exact repeats. Identical values can stand only once. The panel holds about 83,000 compounds, 20% with a hit somewhere; the sample as a whole holds those more often.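 Results are percent growth after 48 hours of single-concentration exposure. 100 means growth as in untreated cells, lower positive values show inhibition; negative values down to -100 show cell death.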 The source made the active and inactive calls. Rule for the calls: active = growth percent below 10; inactive = the rest.
# Legend:
# Assay in all cases: NCI-60 one-dose screen, 48 h (100 = growth as untreated, 0 = no growth, -100 = all killed)
# NCI-H23 lung = test system: NCI-H23 lung
# NCI-H226 lung = test system: NCI-H226 lung
# NCI-H322M lung = test system: NCI-H322M lung
# HOP-62 NSCLC = test system: HOP-62 NSCLC
# NCI-H460 lung = test system: NCI-H460 lung
# HOP-92 NSCLC = conditions: 10 µM unless noted
# NCI-H522 lung = conditions: 10 µM unless noted
# A549/ATCC NSCLC = test system: A549/ATCC NSCLC
# 786-0 renal = test system: 786-0 renal
# DU-145 prostate = test system: DU-145 prostate
# K-562 leukemia = test system: K-562 leukemia
# MALME-3M melanoma = test system: MALME-3M melanoma
# MDA-MB-231 breast = test system: MDA-MB-231 breast
# RXF 393 renal = test system: RXF 393 renal
# SF-268 CNS = test system: SF-268 CNS
# SF-295 CNS = test system: SF-295 CNS
# SF-539 CNS = test system: SF-539 CNS
# UACC-257 melanoma = conditions: 10 µM unless noted
# M14 melanoma = test system: M14 melanoma
# COLO 205 colon = conditions: 10 µM unless noted
structure (smiles),measurement,setting,value
CN(C)C(=O)c1ccc(SC(=S)NCc2ccccc2)cc1,growth,NCI-H23 lung; 10 µM,109% (inactive)
same,growth,NCI-H23 lung; 100 µM,5.21% (active)
same,growth,NCI-H226 lung; 10 µM,112% (inactive)
same,growth,NCI-H226 lung; 100 µM,102% (inactive)
same,growth,NCI-H322M lung; 10 µM,110% (inactive)
same,growth,NCI-H322M lung; 100 µM,58.2% (inactive)
same,growth,HOP-62 NSCLC; 10 µM,107% (inactive)
same,growth,HOP-62 NSCLC; 100 µM,46.5% (inactive)
same,growth,NCI-H460 lung; 10 µM,105% (inactive)
same,growth,NCI-H460 lung; 100 µM,8.96% (active)
same,growth,HOP-92 NSCLC,-10.3% [100 µM] (active)
same,growth,NCI-H522 lung,-48.7% [100 µM] (active)
same,growth,A549/ATCC NSCLC; 10 µM,105% (inactive)
same,growth,A549/ATCC NSCLC; 100 µM,34.4% (inactive)
same,growth,786-0 renal; 10 µM,109% (inactive)
same,growth,786-0 renal; 100 µM,-17.6% (active)
same,growth,DU-145 prostate; 10 µM,111% (inactive)
same,growth,DU-145 prostate; 100 µM,10.1% (inactive)
same,growth,K-562 leukemia; 10 µM,82.6% (inactive)
same,growth,K-562 leukemia; 100 µM,3.9% (active)
same,growth,MALME-3M melanoma; 10 µM,108% (inactive)
same,growth,MALME-3M melanoma; 100 µM,-12.7% (active)
same,growth,MDA-MB-231 breast; 10 µM,109% (inactive)
same,growth,MDA-MB-231 breast; 100 µM,13.3% (inactive)
same,growth,RXF 393 renal; 10 µM,108% (inactive)
same,growth,RXF 393 renal; 100 µM,-72.4% (active)
same,growth,SF-268 CNS; 10 µM,124% (inactive)
same,growth,SF-268 CNS; 100 µM,50.2% (inactive)
same,growth,SF-295 CNS; 10 µM,119% (inactive)
same,growth,SF-295 CNS; 100 µM,26.3% (inactive)
same,growth,SF-539 CNS; 10 µM,102% (inactive)
same,growth,SF-539 CNS; 100 µM,-62.3% (active)
same,growth,UACC-257 melanoma,18.4% [100 µM] (inactive)
same,growth,M14 melanoma; 10 µM,103% (inactive)
same,growth,M14 melanoma; 100 µM,-42% (active)
O=C(/C=C/c1cccc(Cl)c1)c1ccccc1,growth,NCI-H23 lung; 10 µM unless noted,95.5% (inactive) and 97.5% (inactive)
same,growth,NCI-H226 lung; 10 µM unless noted,94.2% (inactive) and 74.4% (inactive)
same,growth,NCI-H322M lung; 10 µM unless noted,90.7% (inactive) and 81.9% (inactive)
same,growth,HOP-62 NSCLC; 10 µM unless noted,112% (inactive) and 89.9% (inactive)
same,growth,NCI-H460 lung; 10 µM unless noted,101% (inactive) and 95.9% (inactive)
same,growth,HOP-92 NSCLC,88.1% (inactive)
same,growth,NCI-H522 lung,82.3% (inactive) and 48.4% (inactive)
same,growth,A549/ATCC NSCLC; 10 µM unless noted,83.6% (inactive) and 86.7% (inactive)
same,growth,786-0 renal; 10 µM unless noted,88.3% (inactive) and 77.5% (inactive)
same,growth,COLO 205 colon,115% (inactive) and 105% (inactive)
same,growth,DU-145 prostate; 10 µM unless noted,101% (inactive) and 87.6% (inactive)
same,growth,K-562 leukemia; 10 µM unless noted,28.7% (inactive) and 46.5% (inactive)
same,growth,MALME-3M melanoma; 10 µM unless noted,104% (inactive)
same,growth,MDA-MB-231 breast; 10 µM unless noted,105% (inactive) and 89.2% (inactive)
same,growth,RXF 393 renal; 10 µM unless noted,85.4% (inactive)
same,growth,SF-268 CNS; 10 µM unless noted,99.9% (inactive) and 98.4% (inactive)
same,growth,SF-295 CNS; 10 µM unless noted,93.9% (inactive) and 95.8% (inactive)
same,growth,SF-539 CNS; 10 µM unless noted,105% (inactive) and 97.9% (inactive)
same,growth,UACC-257 melanoma,100% (inactive) and 94.4% (inactive)
same,growth,M14 melanoma; 10 µM unless noted,86.8% (inactive) and 83% (inactive)
Cc1ccc(N=C=C(c2ccccc2)c2ccccc2)cc1,growth,NCI-H23 lung; 10 µM unless noted,81% (inactive)
same,growth,NCI-H226 lung; 10 µM unless noted,90.3% (inactive)
same,growth,NCI-H322M lung; 10 µM unless noted,98.1% (inactive)
same,growth,HOP-62 NSCLC; 10 µM unless noted,104% (inactive)
same,growth,NCI-H460 lung; 10 µM unless noted,97.3% (inactive)
same,growth,HOP-92 NSCLC,79.2% (inactive)
same,growth,NCI-H522 lung,76% (inactive)
same,growth,A549/ATCC NSCLC; 10 µM unless noted,97.5% (inactive)
same,growth,786-0 renal; 10 µM unless noted,70.1% (inactive)
same,growth,COLO 205 colon,114% (inactive)
same,growth,DU-145 prostate; 10 µM unless noted,108% (inactive)
same,growth,K-562 leukemia; 10 µM unless noted,8.39% (active)
same,growth,MALME-3M melanoma; 10 µM unless noted,95% (inactive)
same,growth,MDA-MB-231 breast; 10 µM unless noted,83.3% (inactive)
same,growth,RXF 393 renal; 10 µM unless noted,92.5% (inactive)
same,growth,SF-268 CNS; 10 µM unless noted,93.5% (inactive)
same,growth,SF-295 CNS; 10 µM unless noted,98% (inactive)
same,growth,SF-539 CNS; 10 µM unless noted,91% (inactive)
same,growth,UACC-257 melanoma,89.1% (inactive)
same,growth,M14 melanoma; 10 µM unless noted,-7.3% (active)
Oc1ccc(/C=N/NC(=S)Nc2ccccc2)nc1,growth,NCI-H23 lung; 10 µM unless noted,14.9% (inactive)
same,growth,NCI-H226 lung; 10 µM unless noted,5.69% (active)
same,growth,NCI-H322M lung; 10 µM unless noted,21.2% (inactive)
same,growth,HOP-62 NSCLC; 10 µM unless noted,12.2% (inactive)
same,growth,NCI-H460 lung; 10 µM unless noted,2.79% (active)
same,growth,HOP-92 NSCLC,-0.553% (active)
same,growth,NCI-H522 lung,-14.2% (active)
same,growth,A549/ATCC NSCLC; 10 µM unless noted,11.5% (inactive)
same,growth,786-0 renal; 10 µM unless noted,-21% (active)
same,growth,COLO 205 colon,24.4% (inactive)
same,growth,DU-145 prostate; 10 µM unless noted,12.3% (inactive)
same,growth,K-562 leukemia; 10 µM unless noted,14.1% (inactive)
same,growth,MALME-3M melanoma; 10 µM unless noted,14.4% (inactive)
same,growth,MDA-MB-231 breast; 10 µM unless noted,49.3% (inactive)
same,growth,RXF 393 renal; 10 µM unless noted,3.06% (active)
same,growth,SF-268 CNS; 10 µM unless noted,18.7% (inactive)
same,growth,SF-295 CNS; 10 µM unless noted,25.3% (inactive)
same,growth,SF-539 CNS; 10 µM unless noted,1.01% (active)
same,growth,UACC-257 melanoma,4.98% (active)
same,growth,M14 melanoma; 10 µM unless noted,-34.8% (active)
Nc1nc(N)c2nc(CNc3ccc(C(=O)NC(CCC(=O)O)C(=O)O)cc3)cnc2n1 (stereo not given),growth,NCI-H23 lung; 10 µM unless noted,24.8% (inactive) and 22.4% (inactive)
same,growth,NCI-H226 lung; 10 µM unless noted,60.5% (inactive) and 52% (inactive)
same,growth,NCI-H322M lung; 10 µM unless noted,51.2% (inactive) and 50.8% (inactive)
same,growth,HOP-62 NSCLC; 10 µM unless noted,39.1% (inactive) and 11.7% (inactive)
same,growth,NCI-H460 lung; 10 µM unless noted,15.2% (inactive) and 12.2% (inactive)
same,growth,HOP-92 NSCLC,69.9% (inactive) and 43.7% (inactive)
same,growth,NCI-H522 lung,35% (inactive) and 38.7% (inactive)
same,growth,A549/ATCC NSCLC; 10 µM unless noted,28.7% (inactive) and 36.9% (inactive)
same,growth,786-0 renal; 10 µM unless noted,13.9% (inactive) and 8.47% (active)
same,growth,COLO 205 colon,56.1% (inactive) and 32.8% (inactive)
same,growth,DU-145 prostate; 10 µM unless noted,28.2% (inactive) and 21.8% (inactive)
same,growth,K-562 leukemia; 10 µM unless noted,18.7% (inactive) and 32% (inactive)
same,growth,MALME-3M melanoma; 10 µM unless noted,47.8% (inactive) and 48.3% (inactive)
same,growth,MDA-MB-231 breast; 10 µM unless noted,78.1% (inactive) and 60.1% (inactive)
same,growth,RXF 393 renal; 10 µM unless noted,48% (inactive) and 76.4% (inactive)
same,growth,SF-268 CNS; 10 µM unless noted,26.6% (inactive) and 27.3% (inactive)
same,growth,SF-295 CNS; 10 µM unless noted,26% (inactive) and 12.9% (inactive)
same,growth,SF-539 CNS; 10 µM unless noted,21.3% (inactive) and 18.4% (inactive)
same,growth,UACC-257 melanoma,57.8% (inactive) and 52.2% (inactive)
same,growth,M14 melanoma; 10 µM unless noted,10.8% (inactive) and 9.2% (active)

# Source: PubChem BioAssay (NCI)
